Not all results are given here.
aSyn 5UTR act = Activators via SNCA 5'UTR binding, MLPCN | alpha-synuclein 5'UTR reporter, activators screen | activity score, % (tested at 7.5 µM), hits read low | actives 7.1% (n = 300,000) | AID 1814, 2009; in the data active means activity score below about -60%
An asterisk follows results filed as active.

SMILES	aSyn 5UTR act
COc1ccc(CNC(=O)c2ccc(-c3ccccc3)cc2)cc1	-114.7*
Fc1ccccc1CSCc1nc2ccccc2[nH]1	-133.3*
CCCCCC(=O)N/N=C(\C)c1ccc(N2CCCCC2)cc1	-65.0*
O=[N+]([O-])c1ccc(N/N=C2\CC3CC=CC23)cc1 (stereo unspecified)	-99.8*
Cc1ccc(-c2nnc(SCC(=O)N3CCCC3)o2)cc1C	-83.0*
Nc1cc2nn(-c3ccccc3)nc2cc1Cl	-157.1*
OCc1cn(-c2ccccc2)nc1-c1ccc(Br)cc1	-116.7*
COc1ccc2nc(Nc3nc4cc5c(cc4s3)OCO5)sc2c1	-122.7*
CCOC(=O)c1c(C)[nH]c(C2=NNC(=Nc3cccc(Cl)c3)SC2)c1C	-73.7*
CSc1ccccc1NC(=O)c1cc(CC(C)C)on1	-177.8*
CCOC(=O)c1oc2ccc(CNCCO)c(Cl)c2c1C	-62.8*
CC1(C)CN(c2ccc(N3CC(C)(C)C3=O)cc2)C1=O	-69.8*
Cc1ccc(C(=O)NNC(=O)c2ccco2)cc1	-69.2*
CC(=O)c1cccc(NC(=O)c2cc(C(C)C)on2)c1	-101.3*
S=C(Nc1ccc(Br)cc1)NC1CCCC1	-123.6*
Cc1ccc2nc(C)/c(=N\O)c(C)nc2c1	-238.9*
COc1cc(Cl)ccc1OCc1cc(C(=O)NCc2cc(C(C)C)no2)no1	-147.1*
Cc1cccc(NC(=O)c2ccc(C(=O)c3ccccc3)o2)c1	-156.4*
Cc1ccc(Cn2c(CCNc3nc(-c4ccc(Cl)c([N+](=O)[O-])c4)cs3)nc3cc(Cl)c(Cl)cc32)cc1	-77.9*
CN(C1=C(NC(=O)c2ccc(Cl)cc2)C(=O)c2ccccc2C1=O)c1ccccc1	-83.4*
Cc1ccc(NC(=S)NNC(=O)c2ccccc2OC(F)F)cc1	-86.7*
Cc1cccc2c1Sc1ccc(Cl)cc1CC2N1CCNCC1 (stereo unspecified)	104.2
O=C(N/N=C(\c1ccccc1)c1ccccn1)c1cccc([N+](=O)[O-])c1	99.0
CCNC(=S)N/N=C(\C)c1cccc([N+](=O)[O-])c1	-62.1*
COc1ccccc1-c1cc(C(=O)Nc2cccnc2)no1	54.7
SMILES	aSyn 5UTR act
CSc1nnc(NC(=O)c2ccc3c(c2)OCO3)s1	81.4
O=C(Nc1cccc(C(F)(F)F)c1)Nc1ccc(N2CCCC2)c(S(=O)(=O)Nc2ccccc2Cl)c1	92.7
Cc1cccc(/C(N)=N/OC(=O)C23CC4CC(CC(C4)C2)C3)c1	-114.2*
CNc1nc(N/N=C/c2cc3c(cc2[N+](=O)[O-])OCO3)nc(Nc2ccccc2)n1	73.6
COc1ccc(C2=NN(CN3C(=O)C(=O)c4ccccc43)C(c3ccc(Br)cc3)C2)cc1 (stereo unspecified)	-114.5*
COc1ccc(CNC(=O)CN(c2cc(C)cc(C)c2)S(=O)(=O)c2c(C)[nH]c(=O)[nH]c2=O)cc1	-80.6*
CN(C)CCNc1ncnc2c1sc1nc(N3CCOCC3)c3c(c12)CC(C)(C)SC3	71.6
CCOc1ccc(NS(=O)(=O)c2cc(OC)ccc2OC)cc1	-90.8*
CC(=O)Nc1nnc(SCc2ccccc2F)s1	-75.9*
Cc1nc2ccc(NC(=O)Cc3ccccc3F)cc2s1	-174.9*
Cc1ccc(OCCCCn2cnc3ccccc32)c(C)c1	-88.1*
CCOc1ccc(/C=N/NC(=O)c2ccccc2NC(=O)c2ccc(OC)cc2)cc1	-71.4*
COc1cc(C(=O)Nc2nc3ccccc3s2)ccc1OCc1c(C)noc1C	-110.4*
Cc1cc(C(=O)COC(=O)c2ccc(Cl)c(S(N)(=O)=O)c2)c(C)n1CC1CCCO1 (stereo unspecified)	-104.0*
O=C(NNC(=O)c1cccs1)c1ccc(Br)cc1	-77.9*
NC(=O)c1ccccc1NC(=O)CCc1ccccc1	-113.0*
O=C(O)CC1=C(Nc2ccccc2)C(=O)N(c2ccccc2)C1c1ccc(F)cc1 (stereo unspecified)	-82.8*
CC1CCCN(C(=O)CSCC(=O)Nc2nc(-c3cccs3)cs2)C1 (stereo unspecified)	-75.6*
O=C(Nc1cccc(-c2ccc(N3CCOCC3)nn2)c1)c1ccc(F)cc1F	-72.7*
C=CCn1c(-c2ccc(OC)cc2)nc2ccccc21	-73.3*
Cc1cc(C(=O)COc2ncnc3sccc23)c(C)n1C	-124.6*
COC(=O)Nc1nc(C)c(C(=O)c2ccccc2)s1	-105.0*
Cc1occc1C(=O)NCCCc1ccccc1	-70.8*
COc1cccc(OCc2nc3ncc(Br)cc3[nH]2)c1	-77.1*
COC(=O)c1cnn(-c2cc(Oc3ccccc3)ncn2)c1N	-126.9*
SMILES	aSyn 5UTR act
C=CCOc1ccc2nc(NC(=O)OC)[nH]c2c1	65.9
CCOc1ccc(NC(=O)Nc2cccc(C)n2)cc1	-142.9*
Cc1ccc2nc(NC(=O)c3cccc(-c4cc5ccccc5oc4=O)c3)sc2c1	-87.9*
COc1ccc(N(CC(=O)Nc2cc(Cl)ccc2OC)S(=O)(=O)c2c(C)noc2C)cc1	70.7
O=C(NNC(=S)Nc1ccc(F)cc1)c1ccccc1OC(F)F	-62.7*
COc1ccc(OC)c(/C=C/C(=O)NC2=NCCS2)c1	-71.3*
c1ccc2[nH]c(CSc3nccs3)nc2c1	-79.2*
Cc1ccccc1-c1nnc(SCC(=O)N2CCCC2)o1	-135.3*
O=C1CC(/C=C/c2ccccc2)=Nc2ccccc2N1	-252.2*
CCN(CC)S(=O)(=O)c1cccc(-c2cn3cc(C)ccc3n2)c1	-77.6*
Cc1cc(O)c(C(=O)Nc2cccc(Cl)c2)c(=O)n1C	-103.8*
O=C(Nc1ccc(NC(=O)c2cccs2)cn1)c1ccccc1	-134.1*
CCOc1cc(/C=N/NC(=O)Nc2ccccc2)ccc1O	-196.8*
Cc1ccc(NC(=O)ON=C2CCCC2)cc1	-204.9*
